# Test results as given in PubChem BioAssay (Tox21).
# Inconclusive results are not listed. Where a call stands in place of a potency, no number is given. Active and inactive are the calls of the source. Unless noted, the call rests on the fitted dose curve; in most records, active means well fitted curve in the direction sought with a large enough effect in the repeat runs; inconclusive means weak or mixed curves; inactive means no such curve, though single readings can be large; an effect the other way counts as inactive or inconclusive.
# Assays:
# [1] = A CellTox Green Cytotoxicity Assay to monitor cytotoxicity in HEK293 cells - 32 hour (AID 1224881); further: nearly all actives have a fitted effect of over 40% in size
# In short: (§1)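 HEK293 cells, 600/well, were preincubated 5 hours and then exposed to compounds at 37 C for up to 40 hours. A cell-impermeant cyanine dye staining dead-cell DNA was read by fluorescence at 0, 8, 16, 24, 32 and 40 h time points.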
# [2] = A CellTox Green Cytotoxicity Assay to monitor cytotoxicity in HepG2 cells - 0 hour (AID 1224882); further: nearly all actives have a fitted effect of over 35% in size
# In short: (§2)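 HepG2 cells, 600/well, preincubated 5 h with CellTox Green dye, then exposed to Tox21 compounds in DMSO at 37 C for up to 40 h. Dead-cell DNA fluorescence read at the indicated time point.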
# [3] = A CellTox Green Cytotoxicity Assay to monitor cytotoxicity in HepG2 cells - 32 hour (AID 1224883); further: nearly all actives have a fitted effect of over 50% in size; further: potency means the concentration at half of the fitted maximal effect
# In short: as §2
# [4] = A CellTox Green Cytotoxicity Assay to monitor cytotoxicity in HEK293 cells - 8 hour (AID 1224884); further: nearly all actives have a fitted effect of over 35% in size
# In short: as §1
# [5] = qHTS RealTime-Glo MT Cell Viability Assay in HepG2 cells - 16 hour (AID 1224885); further: nearly all actives have a fitted effect of over 50% in size
# In short: (§3)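 Compound treatment began 5 h after plating HepG2 cells (600/well) with NanoLuc luciferase and prosubstrate. Plates stayed at 37 C for 40 h; luminescence was captured at six time points, 0 h through 40 h.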
# [6] = qHTS RealTime-Glo MT Cell Viability Assay in HEK293 cells - 8 hour (AID 1224887); further: top concentration of the series differs between compounds; nearly all actives have a fitted effect of over 50% in size
# In short: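 600 cells/well were plated with the nonlytic NanoLuc/prosubstrate reagent, pre-incubated 5 h, then given 23 nL of compound in DMSO. Incubation at 37 C for 40 h, with luminescence from viable-cell-reduced substrate read repeatedly from 0 h.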
# [7] = A CellTox Green Cytotoxicity Assay to monitor cytotoxicity in HEK293 cells - 16 hour (AID 1224888); further: nearly all actives have a fitted effect of over 35% in size
# In short: as §1
# [8] = qHTS RealTime-Glo MT Cell Viability Assay in HepG2 cells - 0 hour (AID 1224889); further: nearly all actives have a fitted effect of over 50% in size
# In short: as §3
# [9] = A CellTox Green Cytotoxicity Assay to monitor cytotoxicity in HepG2 cells - 8 hour (AID 1224890); further: nearly all actives have a fitted effect of over 45% in size
# In short: as §2
# [10] = qHTS assay to identify small molecule antagonists of the estrogen receptor alpha (ER-alpha) signaling pathway using the BG1 cell line in the presence of 0.1 nM 17-beta-estradiol - cell viability counter screen (AID 1259241); further: nearly all actives have a fitted effect of over 40% in size
# In short: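 VM7Luc4E2 cells (endogenous full-length ER-alpha, 4xERE-luciferase), cultured 5 days in charcoal-stripped serum, exposed to compounds with 0.1 nM 17beta-estradiol (final) for 22 hr at 37C. Viability read in same wells as live-cell protease fluorescence after 30 min.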
# [11] = qHTS assay to identify small molecule antagonists of the androgen receptor (AR) signaling pathway using the MDA cell line in the presence of 0.5 nM R1881 - cell viability counter screen (AID 1259242); further: nearly all actives have a fitted effect of over 45% in size
# In short: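 MDA-kb2 cells (MMTV-luciferase, AR/GR responsive) were treated with compounds plus 0.5 nM R1881 (final) for 16 hr at 37C, 0% CO2. Viability was then read in the same wells as live-cell protease fluorescence (CellTiter-Fluor, 30 min).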
# [12] = qHTS assay to identify small molecule HDAC inhibitors - cell viability counter screen (AID 1259365)
# In short: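 Wild-type HCT-116 cells, 1,500/well, cultured overnight, then compound-treated 2 h at 37 C. Viability measured as ATP luminescence with CellTiter-Glo after 30 min at room temperature.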
# [13] = qHTS assay to identify small molecule agonists of the sonic hedgehog signaling (Shh) pathway - cell viability counter screen (AID 1259366); further: nearly all actives have a fitted effect of over 50% in size
# In short: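 NIH/3T3-derived Gli1-Luc reporter cells, 2,000 per well, received compound after 4 h and were treated about 23 h at 37C. Viability measured in the same wells by CellTiter-Fluor fluorescence after 1 h.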
# [14] = qHTS assay to identify small molecule antagonists of the sonic hedgehog signaling (Shh) pathway - cell viability counter screen (AID 1259367); further: nearly all actives have a fitted effect of over 55% in size
# In short: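 Seed 3T3 Gli1-Luc cells at 2,000 per well; incubate 4 hr; add compound in DMSO, then conditioned medium; incubate at 37C with 5% CO2; add CellTiter-Fluor after 23 hr; read fluorescence 1 hr later.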
# [15] = qHTS assay to identify small molecule agonists of the sonic hedgehog signaling (Shh) pathway (AID 1259368; calls by dose curve;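 further: NIH/3T3-derived 3T3Gli1-Luc cells carrying a stable Gli1-driven firefly luciferase reporter; series mostly up to about 92 µM; nearly all actives have a fitted effect of over 15% in size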)
# In short: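 NIH/3T3-derived 3T3Gli1-Luc cells with stably integrated Gli1-driven firefly luciferase, 2,000 cells/well, compounds added after 4 hr. Incubated 24 hr at 37C, 5% CO2; luminescence read after 30 min with luciferase reagent at room temperature.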
# [16] = qHTS RealTime-Glo MT Cell Viability Assay in HEK293 cells - 24 hour (AID 1224886); further: nearly all actives have a fitted effect of over 50% in size; further: potency means the concentration at half of the fitted maximal effect
# In short: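 Quantitative high-throughput screen of the Tox21 10K library in HEK293: cells and RealTime-Glo reagents plated together, compound added at 5 h, luminescence monitored through 40 h at 37 C.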
# [17] = biological target: Estrogen receptor (Homo sapiens) (UniProt P03372); experiment: qHTS assay to identify small molecule antagonists of the estrogen receptor alpha (ER-alpha) signaling pathway using the BG1 cell line in the presence of 0.1 nM 17-beta-estradiol (AID 1259244); further: nearly all actives have a fitted effect of over 50% in size; further: potency means the concentration at half of the fitted maximal effect
# In short: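 VM7Luc4E2 cells (endogenous full-length ER-alpha, 4×ERE-luciferase), kept 5 days in phenol red-free, charcoal-stripped FBS medium; 4,000 cells/well. Compounds added with 0.1 nM (final) 17beta-estradiol, 22 hr at 37C; luminescence read with ONE-Glo after 30 min.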
# [18] = qHTS assay to identify small molecule HDAC inhibitors (AID 1259364); further: top concentration of the series differs between compounds; nearly all actives have a fitted effect of over 45% in size
# In short: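 Wild-type HCT-116 cells, plated overnight at 37 C, exposed to compounds 2 hr at 37 C; luminogenic HDAC-Glo substrate then added 30 min at room temperature. Luminescence reports relative endogenous class I/II HDAC activity.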
# [19] = qHTS assay to identify small molecule phospholipidosis (PLD) inducers (AID 1259344; active means well fitted curve in the direction sought with a large enough effect; an effect the other way counts as inactive or inconclusive)
# In short: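 Quantitative HTS in HepG2: compound plus LipidTOX Red dye for 24 h, paraformaldehyde fixation with Hoechst 33342, widefield high-content imaging; amiodarone as positive and DMSO as negative control.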
# Sequence of Estrogen receptor (Homo sapiens) (P03372 whole entry, looked up): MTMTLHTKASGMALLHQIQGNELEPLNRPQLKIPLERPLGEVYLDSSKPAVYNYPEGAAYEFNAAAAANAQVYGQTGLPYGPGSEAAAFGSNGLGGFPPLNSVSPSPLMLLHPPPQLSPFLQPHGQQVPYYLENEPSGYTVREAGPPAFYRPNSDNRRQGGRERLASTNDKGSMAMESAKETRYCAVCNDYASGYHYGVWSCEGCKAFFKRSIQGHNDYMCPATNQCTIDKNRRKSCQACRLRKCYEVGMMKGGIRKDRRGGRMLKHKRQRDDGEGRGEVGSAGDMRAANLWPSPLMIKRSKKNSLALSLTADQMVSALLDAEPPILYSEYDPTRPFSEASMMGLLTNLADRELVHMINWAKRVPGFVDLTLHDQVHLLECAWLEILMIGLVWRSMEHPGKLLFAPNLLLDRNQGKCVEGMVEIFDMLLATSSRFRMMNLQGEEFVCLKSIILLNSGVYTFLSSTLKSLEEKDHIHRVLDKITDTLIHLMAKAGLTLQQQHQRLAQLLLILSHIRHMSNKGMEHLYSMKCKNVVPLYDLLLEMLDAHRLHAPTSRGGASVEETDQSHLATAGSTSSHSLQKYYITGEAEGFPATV
Structure (SMILES),Potency [1],Potency [2],Potency [3],Potency [4],Potency [5],Potency [6],Potency [7],Potency [8],Potency [9],Potency [10],Potency [11],Potency [12],Potency [13],Potency [14],outcome [15],Potency [16],Potency [17],Potency [18],Potency [19]
C/C=C/C=C/CO,inactive,inactive,inactive,inactive,inactive,inactive,inactive,inactive,inactive,inactive,inactive,inactive,inactive,inactive,inactive,–,–,–,–
COc1cccc(N(C)C(=S)Oc2ccc3c(c2)CCCC3)n1,inactive,inactive,inactive,inactive,inactive,inactive,–,inactive,inactive,inactive,–,–,inactive,inactive,inactive,inactive,inactive,inactive,–
COc1ccnc(CS(=O)c2nc3ccc(OC(F)F)cc3[nH]2)c1OC (centres undefined),inactive,inactive,inactive,inactive,inactive,inactive,–,inactive,inactive,inactive,inactive,inactive,–,inactive,–,inactive,inactive,–,inactive
C/C=C(/C(=C/C)c1ccc(OC(C)=O)cc1)c1ccc(OC(C)=O)cc1,inactive,inactive,inactive,inactive,inactive,inactive,–,inactive,inactive,inactive,inactive,inactive,inactive,inactive,inactive,inactive,inactive,–,–
CCCCNc1ccc(C(=O)OCCOCCOCCOCCOCCOCCOCCOCCOCCOC)cc1,inactive,inactive,inactive,inactive,inactive,inactive,inactive,inactive,inactive,–,inactive,–,inactive,–,inactive,–,8.41 µM (active),inactive,–
CO[C@@H]1[C@H](OC(=O)/C=C/C=C/C=C/C=C/C(=O)O)CC[C@]2(CO2)[C@H]1[C@@]1(C)O[C@@H]1CC=C(C)C,inactive,inactive,inactive,inactive,inactive,inactive,inactive,inactive,inactive,–,inactive,inactive,–,inactive,inactive,–,–,inactive,inactive
C#CCN(C)CCCOc1ccc(Cl)cc1Cl,inactive,inactive,19 µM (active),inactive,inactive,–,inactive,–,inactive,–,inactive,inactive,inactive,inactive,inactive,inactive,inactive,inactive,–
O=[N+]([O-])c1cccc(S(=O)(=O)O)c1,inactive,inactive,inactive,inactive,inactive,–,inactive,inactive,inactive,inactive,–,inactive,–,inactive,inactive,22.2 µM (active),–,inactive,–
